According to PMC8159961, “Exploring protein hotspots by optimized fragment pharmacophores” (Nature Communications, 2021):
A number with no mark means an inactive call. No rule for the calls is given here.

Legend:
Test in all cases: primary screen, binary call; higher = more effect of the substance
Factor Xa = Factor Xa (bovine, UniProt P00743); parameters: screenings were carried out in duplicate in one independent experiment; conditions: 200 µM
Experimental: Protease inhibitory assays were performed in transparent microtiter plates in a final volume of 200 µL with the use of chromogenic substrates. The reaction rates in the absence and in the presence of the inhibitor were measured; screenings were carried out in duplicate in one independent experiment and Ki values were determined in triplicate in two independent experiments.

5-HT6 receptor = 5-HT6 receptor (human, UniProt P50406); parameters: hit call from the mean of at least two separate experiments; conditions: 10 µM
5-HT7b receptor = 5-HT7b receptor (human, UniProt P34969); parameters: hit call from the mean of at least two separate experiments; conditions: 10 µM
Chain of 5-HT7b receptor (P34969 whole entry, looked up): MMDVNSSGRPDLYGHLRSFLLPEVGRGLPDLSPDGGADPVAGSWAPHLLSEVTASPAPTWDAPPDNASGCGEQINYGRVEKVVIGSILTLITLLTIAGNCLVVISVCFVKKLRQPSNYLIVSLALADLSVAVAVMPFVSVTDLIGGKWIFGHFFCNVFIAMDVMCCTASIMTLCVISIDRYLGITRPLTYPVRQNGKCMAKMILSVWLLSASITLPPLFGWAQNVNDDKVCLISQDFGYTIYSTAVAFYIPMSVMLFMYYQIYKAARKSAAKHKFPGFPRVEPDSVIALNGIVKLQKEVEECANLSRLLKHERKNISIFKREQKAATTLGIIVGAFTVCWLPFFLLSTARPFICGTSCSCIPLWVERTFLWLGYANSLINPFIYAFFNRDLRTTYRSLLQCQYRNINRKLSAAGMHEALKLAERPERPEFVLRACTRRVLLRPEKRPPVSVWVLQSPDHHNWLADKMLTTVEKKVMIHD

Chain of 5-HT6 receptor (P50406 whole entry, looked up): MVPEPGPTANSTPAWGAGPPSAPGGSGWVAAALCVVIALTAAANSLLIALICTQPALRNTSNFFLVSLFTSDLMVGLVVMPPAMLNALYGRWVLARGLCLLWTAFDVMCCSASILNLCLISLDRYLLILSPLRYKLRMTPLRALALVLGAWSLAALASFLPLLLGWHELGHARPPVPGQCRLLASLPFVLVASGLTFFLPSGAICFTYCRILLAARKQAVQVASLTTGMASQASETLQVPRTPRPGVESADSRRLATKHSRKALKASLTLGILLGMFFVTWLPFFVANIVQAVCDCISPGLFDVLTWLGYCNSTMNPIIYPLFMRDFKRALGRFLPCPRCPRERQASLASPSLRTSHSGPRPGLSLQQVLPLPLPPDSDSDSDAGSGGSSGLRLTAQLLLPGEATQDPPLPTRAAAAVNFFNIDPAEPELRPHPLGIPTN
Chain of Factor Xa (P00743 41-180 limits assumed): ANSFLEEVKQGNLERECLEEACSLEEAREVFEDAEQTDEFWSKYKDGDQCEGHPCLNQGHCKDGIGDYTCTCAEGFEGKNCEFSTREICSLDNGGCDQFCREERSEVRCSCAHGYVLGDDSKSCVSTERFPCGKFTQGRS
Chain of Factor Xa (P00743 234-492 limits assumed): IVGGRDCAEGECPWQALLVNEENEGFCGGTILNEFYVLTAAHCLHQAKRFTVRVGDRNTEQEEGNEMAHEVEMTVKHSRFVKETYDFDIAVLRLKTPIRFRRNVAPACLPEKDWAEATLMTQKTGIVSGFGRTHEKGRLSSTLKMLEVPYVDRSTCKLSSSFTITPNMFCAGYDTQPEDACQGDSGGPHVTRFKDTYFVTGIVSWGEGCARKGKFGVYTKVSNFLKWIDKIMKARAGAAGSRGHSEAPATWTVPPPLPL

| Structure (SMILES) | Factor Xa (Factor Xa) | 5-HT6 (5-HT6 receptor) | 5-HT7 (5-HT7b receptor) |
| --- | --- | --- | --- |
| Cc1ccc(CCNc2ccccc2)cn1 | 0 | 0 | 0 |
| NC(=O)N1CCC(C(=O)O)CC1 | 0 | 0 | 0 |
| c1ccc2oc(C3CCCNC3)nc2c1 (stereo not drawn) | 0 | 0 | 0 |
| O=C(NC1CC1)c1ccccc1O | 0 | 0 | 0 |
| Nc1ccc(-c2ccccc2)cc1C(=O)O | 0 | 0 | 0 |
| O=C(c1ccccc1)N1CCC(CO)CC1 | 0 | 0 | 0 |
| NCC1(c2ccccc2)CCOCC1 | 0 | 0 | 0 |
| c1ccc(-c2ccncc2)cc1 | 0 | 0 | 0 |
| N#Cc1ccc2ncsc2c1 | 0 | 0 | 0 |
| O=C(CN1CCNCC1)c1ccccc1 | 0 | 0 | 0 |
| Cc1cc(C)c2c(=O)[nH]n(C)c2n1 | 0 | 0 | 0 |
| Oc1ccccc1N1CCCCC1 | 1 (active) | 1 (active) | 0 |
| O=C1CCCc2occc21 | 0 | 0 | 0 |
| O=C1NC2(CCCC2)Nc2ccccc21 | 0 | 0 | 0 |
| O=C(Nc1ccccc1)C1CC1 | 0 | 0 | 0 |
| Fc1ccc2c(C3CCNCC3)c[nH]c2c1 | 0 | 1 (active) | 1 (active) |
